Results filed as inconclusive are left out. Calls of active or inactive are those of the source.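 Rule for the calls: active = all three timepoint tests show falling viability with half-maximal potency at or below twice the top dose; inconclusive = timepoint tests disagree on the call; inactive = all timepoint tests inactive.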
Test: cytotoxicity in LOX IMVI cells – cell-based, Alamar Blue fluorescence, 8/24/48 h, dry powder, HRAS target identification, dose response (AID 720606)

SMILES | outcome
CCC(=O)N(c1ccc(OC)c(Cl)c1)C(C(=O)NCCc1ccccc1)c1cccs1 (configuration not stated) | inactive
Cc1onc(C(=O)N2CCN(C(c3ccncc3)c3ccncc3)CC2)c1[N+](=O)[O-] | inactive
